This is part of a sample that, as a whole, favours compounds with a hit. Of some 83,000 tested, about 20% had one in any assay.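 Cells were grown in 96-well plates and exposed to the test compound at a single concentration for 48 hours; results are reported as percent growth, with values below 10 considered active.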 Activity calls are given as the source filed them.

The test system of this test is SF-295 CNS. As to the kind of experiment: NCI-60 one-dose screen, 48 h (100 = growth as untreated, 0 = no growth, -100 = all killed). To be noted: 10 µM unless noted.
Turning to `CCCCCCNc1cc(C)nc2ccc(OC)cc12`, the growth was 44.4% (inactive). Consider `Cc1ccc(C)c2c1C(=O)OC2=O`, for which the growth was 96.2% (inactive). Turning to `CCN(CC)CCCNC(=O)c1ccc(N)cc1O`, the growth is 99.7% (inactive). As for `O=[N+]([O-])c1ccc(-c2cc3c(Nc4ccc(OCc5cccc(Cl)c5)c(Cl)c4)ncnc3s2)cc1`, the figure is 59.6% (inactive); as for `COC(=O)Nc1nc2ccc(C(=O)C3CC3)cc2[nH]1`, -38.5% (active). In the case of `CCOC(=O)C(O)C(O)(c1ccccc1)c1ccccc1` (stereo not drawn), the growth is 95.6% (inactive). As for `N#Cc1cnn2c(-c3ccc(Cl)cc3)nc(NC3CC3)nc12`, the figure is 89.8% (inactive); as for `O=C(C[C@@]1(O)C(=O)Nc2c(Cl)ccc(Cl)c21)c1ccc(C2CC2)cc1`, -9.37% (active). `CN(CCC(=O)/C(=C\c1ccccc1)c1ccc(Cl)cc1)Cc1ccccc1`: the growth was 25.7% (inactive). For `CC1=NN(c2cccc(Cl)c2)C(=O)/C1=C\c1cn(CC(O)CN2CCCCC2)c2ccccc12` (stereo not drawn) the value was 62.4% (inactive); for `O=C(NCOC(O)C(Cl)(Cl)Cl)NCOC(O)C(Cl)(Cl)Cl` (stereo not drawn), 93.8% (inactive); for `O=[N+]([O-])c1ccccc1C(O)Cc1ccc2ccccc2n1` (stereo not drawn), 103% (inactive). As to `N#Cc1cnn2c(-c3ccc(Cl)cc3)nc(NCCc3ccccc3)nc12`, the growth was 99.2% (inactive). For `CCOC(=O)C(=CNc1ccccc1[N+](=O)[O-])C(=O)OCC` the value was 98.6% (inactive). For `Cc1ccc(NSc2ccccc2[N+](=O)[O-])cc1` the value was 11.4% (inactive); for `CN(C)CCC(O)(Cc1ccccc1)c1ccccc1` (stereo not drawn), 103% (inactive); for `CCOc1cc(N)ccc1C(=O)NCCCN(CC)CC`, 103% (inactive). Regarding `COc1ccc(-c2nnc(SCC(=O)NC3=NN=C(c4ccccc4)CS3)o2)cc1`, the growth was 98% (inactive). For the compound `C#C[C@]1(O)CC[C@H]2[C@@H]3CC=C4c5sc(N=C(N)N)nc5CC[C@]4(C)[C@H]3CC[C@@]21C`, the growth was -56.2% (active). For `CCCCCCCCN(CCCCCCCC)C(=N)c1ccnc2ccccc12` the value was -84.4% (active). With `COc1cc(-c2ccc(N=Nc3c(O)c(C(=O)Nc4ccccc4OC)cc4ccccc34)c(OC)c2)ccc1N=Nc1c(O)c(C(=O)Nc2ccccc2OC)cc2ccccc12`, the growth is 95.1% (inactive). As for `O=C1c2ccccc2C2(c3ccc(O)cc3)c3ccccc3Oc3cccc1c32` (stereo not drawn), the figure is 21.3% (inactive); as for `Cc1c(Cl)cccc1NS(=O)(=O)c1ccccc1`, 95.2% (inactive). With `CN(C)c1cnccn1`, the growth is 122% (inactive). For the compound `Fc1ccc(Nc2nc3nonc3nc2Nc2ccc(F)cc2)cc1`, the growth was -20.7% (active).

Consider `Cc1nc2ccccc2c(/C=C/c2ccc(Cl)cc2)c1C(=O)/C=C/c1ccc(Cl)cc1`, for which the growth is -65.6% (active).

On to `Fc1ccc(Nc2nc(Nc3ccc(-c4nc5ccccc5[nH]4)cc3)c3cn[nH]c3n2)cc1`, for which the growth was 92.6% (inactive). `Nc1ccc(-c2cc3c(Nc4ccc(OCc5cccc(F)c5)c(Cl)c4)ncnc3s2)cc1`: the growth was 47.8% (inactive). Turning to `O=[N+]([O-])c1ccc(-c2cc3c(Nc4ccc(Cl)c(C(F)(F)F)c4)ncnc3s2)cc1`, the growth is -6.39% (active).

On to `O=[N+]([O-])c1ccc(-c2cc3c(Nc4ccc(Sc5nc6ccccc6s5)c(Cl)c4)ncnc3s2)cc1`, for which the growth is 23.2% (inactive). As for `CCOC(=O)N1CCc2c(sc3c2C(=O)N[C@H](c2ccc(OC)cc2)N3)C1`, the figure is 97% (inactive); as for `Cc1cn(C2CCCCC2)c(=O)[nH]c1=O`, 111% (inactive); as for `Cc1csc(NC(=O)c2sc3nc(-c4cccs4)ccc3c2N)n1`, 99.7% (inactive). As for `Clc1ccc(-c2nc(NCCc3ccccc3)nc3c(NCCc4ccccc4)cnn23)cc1`, the figure is 56.4% (inactive); as for `Cc1nc(C)c(-c2nn3c(-c4cccc(F)c4)nnc3s2)s1`, 100% (inactive). For `COc1ccc(-c2nnc(-c3ccc4c(c3)nc(-c3ccccc3)n4C3CCCCC3)o2)cc1` the value was 53.2% (inactive). `Cc1cc2c(F)c(Oc3ncnc(Nc4ccc(N5C[C@@H](C)N[C@@H](C)C5)cc4)c3C#N)cc(F)c2[nH]1`: the growth is 17.4% (inactive). For `CCN(CC)CCCNC(=O)c1ccc(N)cc1` the value was 99.3% (inactive).

(Values after PubChem BioAssay (NCI).)
